Screening results (PubChem)
HP1b binding inh – blocks HP1-beta chromodomain binding to methylated histone tails; P83916; AlphaScreen HP1-beta / biotin-H3K9me3 peptide binding; Potency, µM (series often up to 114 µM), inactives show at the top dose activity change, negative = inhibition, usual class: inhibitors; 390,000 tested, 0.56% active; also: nearly all actives have a fitted effect of over 70% in size
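HP1-beta protein (50 nM final) preincubated 30 min at room temperature with biotinylated H3(1-18)K9me3 peptide (50 nM) in PBS pH 7.4, 0.01% Tween-20, then compound added for 30 min. AlphaScreen streptavidin donor/nickel chelate acceptor beads (10 ug/mL final), 30 min dark, luminescence read.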
JMJD2A Tudor – inhibitors of human JMJD2A Tudor domain | O75164 | AlphaScreen JMJD2A-Tudor / H3K4me3 peptide binding | Potency, µM (series often up to 114 µM), for the others: top-dose activity change, negative = inhibition, usual class: inhibitors | 390,000 tested, 4.4% active; also: % is scaled to controls: 0 for no effect and ±100 for the full control effect; nearly all actives have a fitted effect of over 50% in size
L3MBTL1 block – inhibitors of human L3MBTL1 | Q9Y468 | AlphaScreen L3MBTL1–H3K9me1 peptide binding | Potency, µM (titrated, usually from 57.1 µM), for inactives: at the highest dose activity, negative = inhibition, most hits filed as inhibitors | 230,000 tested, 0.66% active | AID 485360; also: % is scaled to controls: 0 for no effect and ±100 for the full control effect; nearly all actives have a fitted effect of over 60% in size
Target sequence (Q9Y468 whole entry, looked up): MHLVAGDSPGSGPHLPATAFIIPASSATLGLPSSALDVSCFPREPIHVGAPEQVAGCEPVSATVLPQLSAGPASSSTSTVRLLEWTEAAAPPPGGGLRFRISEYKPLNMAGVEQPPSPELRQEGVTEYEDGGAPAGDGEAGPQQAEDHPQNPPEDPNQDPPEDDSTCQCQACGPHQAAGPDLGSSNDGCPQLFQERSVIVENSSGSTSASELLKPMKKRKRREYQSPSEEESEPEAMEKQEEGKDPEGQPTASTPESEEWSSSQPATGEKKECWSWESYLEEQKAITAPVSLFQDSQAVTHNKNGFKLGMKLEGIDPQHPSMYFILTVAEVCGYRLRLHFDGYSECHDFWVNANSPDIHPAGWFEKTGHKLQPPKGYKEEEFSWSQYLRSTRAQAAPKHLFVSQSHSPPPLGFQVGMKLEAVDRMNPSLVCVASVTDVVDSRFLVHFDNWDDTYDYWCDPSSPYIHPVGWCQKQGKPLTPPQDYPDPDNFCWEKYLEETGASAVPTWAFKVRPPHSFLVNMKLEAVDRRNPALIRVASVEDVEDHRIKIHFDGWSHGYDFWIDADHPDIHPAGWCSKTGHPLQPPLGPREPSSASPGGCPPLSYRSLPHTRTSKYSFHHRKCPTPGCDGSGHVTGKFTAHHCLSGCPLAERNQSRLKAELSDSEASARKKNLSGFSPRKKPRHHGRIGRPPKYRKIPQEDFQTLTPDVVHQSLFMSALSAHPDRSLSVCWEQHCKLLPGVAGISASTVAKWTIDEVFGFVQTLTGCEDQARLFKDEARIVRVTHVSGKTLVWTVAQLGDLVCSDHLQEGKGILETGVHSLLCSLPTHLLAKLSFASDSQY
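AlphaScreen assay: L3MBTL1 (50 nM final) was preincubated 30 min at room temperature with biotinylated H3(1-15)K9me1 peptide (75 nM final), then 30 min with library compounds; streptavidin donor and nickel chelate acceptor beads (10 ug/mL final) added, 30 min dark.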
Sfp PPTase inh – Sfp phosphopantetheinyl transferase inhibition | Q9F4F7 | Biochemical Sfp PPTase activity, qHTS | Potency, µM, for the others: largest response in the series, negative = inhibition, actives largely listed as inhibitors | 310,000 tested, 3.5% active;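 also: the enzyme is Sfp with the accession as filed and its product quenches rhodamine fluorescence; 0% = enzyme reaction without inhibitor and -100% = no enzyme wells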
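Reaction rates are the 30-min fluorescence difference (ex 525, em 598 nm) in wells containing 15 nM Sfp, 5 uM rhodamine-CoA and 12.5 uM BHQ-2-YbbR at pH 7.6 with 10 mM MgCl2.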
BAZ2B inh – blocks human BAZ2B | Q9UIF8 | AlphaScreen BAZ2B-H3K14Ac peptide displacement | Potency, µM (top dose mostly 114 µM), for inactives: top-dose activity change, negative = inhibition, usual class: inhibitors | 360,000 tested, 4.4% active; also: % is scaled to controls: 0 for no effect and ±100 for the full control effect; nearly all actives have a fitted effect of over 60% in size
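Protein-peptide AlphaScreen: BAZ2B 50 nM, b-H3K14Ac 50 nM, 1x PBS pH 7.4 + 0.01% Tween-20. Preincubation 30 min RT; cpd 30 min RT (top 110 uM); beads 20 min RT, light-protected.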
G9a inh – G9a (human) methyltransferase inhibition | G9a H3K9 monomethylation, AlphaScreen, 2 h | 350,000 tested, 8.8% active | Q96KQ7 | Potency, µM (titrated, usually from 102 µM), inactives show at the highest dose activity, negative = inhibition, usual class: inhibitors; also: % is scaled to controls: 0 for no effect and ±100 for the full control effect; nearly all actives have a fitted effect of over 75% in size
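G9a (20 nM) preincubated 15 min RT with compounds, then 500 nM biotinylated H3K9 peptide and 20 uM SAM added; 2 h RT reaction. Monomethyl-H3K9 product detected by AlphaScreen with anti-H3K9me1 antibody, streptavidin donor and anti-rabbit IgG acceptor beads.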
* marks the source's active call; other numbers are inactive results; [ ] = another dose, or the depositor's remark. Hits are enriched below; roughly 12% of the tested compounds scored in any of these assays. Calls follow the shape of the dose curve; as a rule, active = well fitted curve in the direction sought with a large enough effect; inconclusive = small, poorly fitted or top-dose-only effect, or another doubt; inactive = no such curve, though single readings can be large; an effect the other way counts as inactive or inconclusive. Potency is read from the fitted curve at half-maximal effect.

How did O=C(Cc1c(F)cccc1Cl)Nc1cc(S(=O)(=O)N2CCOCC2)ccc1N1CCCC1 do in these assays?
HP1b binding inh: 6.1%; JMJD2A Tudor: -10.1%; L3MBTL1 block: -3.4%

How did Cc1ccc(S(=O)(=O)NCc2ccccn2)cc1C do in these assays?
HP1b binding inh: 36.7%; JMJD2A Tudor: -4.8%; L3MBTL1 block: -4.4%; Sfp PPTase inh: 3.9%; BAZ2B inh: -5.2%; G9a inh: 32.4%[59 µM]

How did Cc1c(C)n(C)c2ccc(C(=O)NCCCN3CCN(c4ccc(F)cc4)CC3)cc12 do in these assays?
HP1b binding inh: inconclusive; JMJD2A Tudor: 56.2µM*; Sfp PPTase inh: -11.5%; BAZ2B inh: 35.5µM*; G9a inh: 39.8µM*

How did COc1cc2[nH]c(=S)n(C3CC3)c(=O)c2cc1OC do in these assays?
HP1b binding inh: 49.3%; JMJD2A Tudor: -5.1%; L3MBTL1 block: -5.9%; Sfp PPTase inh: -1.7%; BAZ2B inh: -28.6%; G9a inh: 17.8µM*

Results for CNC(=S)Nc1cccc(C(=O)O)c1 ?
HP1b binding inh: 62.2%; JMJD2A Tudor: -6.7%; L3MBTL1 block: 9.6%; Sfp PPTase inh: 56.2µM*; BAZ2B inh: -21.6%; G9a inh: 17.8%[12.7 µM]

Results for COc1ccc(N2C(=O)CC(Sc3nnc(-c4ccccc4)o3)C2=O)cc1 (stereo not drawn) ?
HP1b binding inh: 40.0%; JMJD2A Tudor: -6.3%; L3MBTL1 block: -2.9%; Sfp PPTase inh: 56.2µM*; BAZ2B inh: -0.7%; G9a inh: 10µM*

What do the screens show for `COc1cccc(C2CC(=O)Nc3c2c(=O)n(C)c2nc4ccccc4n32)c1OC` (stereo not drawn)?
HP1b binding inh: 19.5%; JMJD2A Tudor: -9.0%; BAZ2B inh: -9.0%; G9a inh: -6.2%[59 µM]

How did CCN1CCN(c2cc(C)c3cc(NC(=S)N4CCOCC4)ccc3n2)CC1 do in these assays?
HP1b binding inh: 10.8%[57 µM]; JMJD2A Tudor: -13.2%; Sfp PPTase inh: 6.9%; BAZ2B inh: -25.5%; G9a inh: 39.8µM*

What do the screens show for `CCN(CC)C(=O)C1CCCN(C/C=C/c2ccccc2[N+](=O)[O-])C1` (stereo not drawn)?
HP1b binding inh: inconclusive; JMJD2A Tudor: 3.16µM*; L3MBTL1 block: -0.9%; Sfp PPTase inh: -9.4%; BAZ2B inh: inconclusive; G9a inh: 35.5µM*

Results for CN(C)C1=NC[C@H](Cc2ccccc2)N1CCCC1CCCCC1 ?
HP1b binding inh: 54.0%; JMJD2A Tudor: -25.4%; L3MBTL1 block: 9.4%; BAZ2B inh: -5.3%; G9a inh: 4.7%[2.33 µM]

What do the screens show for `CCc1nc2oc3ccc(C)cc3c(=O)c2cc1C(=O)OC`?
HP1b binding inh: 27.4%; JMJD2A Tudor: 0.7%; Sfp PPTase inh: 17.7%; BAZ2B inh: 3.3%; G9a inh: 12.3%

What do the screens show for `CC1(C)C/C(=N\NC(=S)Nc2ccccc2F)c2cc(O)ccc2O1`?
HP1b binding inh: 7.94µM*; JMJD2A Tudor: 17.8µM*; L3MBTL1 block: -23.4%; Sfp PPTase inh: -9.3%; BAZ2B inh: inconclusive; G9a inh: inconclusive

How did COc1ccccc1C(=O)N/C(=C/c1ccco1)C(=O)Nc1cccc(C(=O)O)c1 do in these assays?
HP1b binding inh: 3.5%; JMJD2A Tudor: 79.4µM*; Sfp PPTase inh: 50.1µM*; BAZ2B inh: inconclusive; G9a inh: inconclusive

Results for O=S(=O)(O)c1cc(O)c2c(O)c(N=Nc3cc(Cl)ccc3O)c(S(=O)(=O)O)cc2c1 ?
HP1b binding inh: 20µM*; JMJD2A Tudor: 10µM*; Sfp PPTase inh: inconclusive; BAZ2B inh: 11.2µM*; G9a inh: 10µM*

What do the screens show for `COc1cc(/C=C2\SC(=S)N(Nc3ncc(C(F)(F)F)cc3Cl)C2=O)ccc1O`?
HP1b binding inh: inconclusive; JMJD2A Tudor: inconclusive; Sfp PPTase inh: inconclusive; BAZ2B inh: 35.5µM*; G9a inh: 39.8µM*

Results for CCn1c(SCC(=O)NC(=O)NC(C)(C)C)nc2ccccc21 ?
HP1b binding inh: inconclusive; JMJD2A Tudor: 11.2µM*; Sfp PPTase inh: 2.6%; BAZ2B inh: -3.8%; G9a inh: -5.0%

Results for O=C1CCCCC/C1=N/Nc1ccc(OCc2ccccc2)cc1 ?
HP1b binding inh: 14.4%; JMJD2A Tudor: inconclusive; L3MBTL1 block: -14.3%; Sfp PPTase inh: -8.7%; BAZ2B inh: inconclusive; G9a inh: 31.6µM*

Results for Cc1ccc(CNC(=O)CSc2nnc(C)c3c(C)n(-c4ccccc4)nc23)cc1 ?
HP1b binding inh: 23.4%; JMJD2A Tudor: -23.8%; BAZ2B inh: -5.3%; G9a inh: -31.1%[59 µM]

Results for C/C(=N\NC(=O)c1nnn(-c2nonc2N)c1CN(C)c1ccccc1)c1ccccc1O ?
HP1b binding inh: 13.2%[57 µM]; JMJD2A Tudor: 14.1µM*; Sfp PPTase inh: 2.3%; BAZ2B inh: 2.24µM*; G9a inh: 20.8%

What do the screens show for `Oc1ccc(Cl)cc1C1=Nc2ccccc2N=C(c2cccc(Br)c2)C1`?
HP1b binding inh: 93.7%; JMJD2A Tudor: 55.6%; BAZ2B inh: -1.9%; G9a inh: 53.2%[59 µM]

Results for CCC(=O)O[C@]1(C(=O)CCl)[C@@H](C)CC2C3C[C@H](F)C4=CC(=O)C=CC4(C)[C@@]3(F)C(O)CC21C (stereo partly drawn) ?
Sfp PPTase inh: 9.1%; G9a inh: 7.5%[12.7 µM]

What do the screens show for `CCN1C(=NCCc2c[nH]c3ccccc23)N[C@@H](c2ccccc2)C(C(=O)OC)=C1C`?
Sfp PPTase inh: inconclusive; BAZ2B inh: -38.2%; G9a inh: 12.0%[12.7 µM]

How did CCC(Sc1nnc(-c2ccc(C)c(Cl)c2)n1CC)C(=O)Nc1nccs1 (stereo not drawn) do in these assays?
HP1b binding inh: 40.9%; JMJD2A Tudor: 89.1µM*; L3MBTL1 block: -1.3%; Sfp PPTase inh: 6.1%; BAZ2B inh: 2.5%; G9a inh: inconclusive

Results for O=C(c1cccc(F)c1)N1CCC2(CCCN(c3ccccc3)C2)CC1 ?
Sfp PPTase inh: 2.6%; G9a inh: -4.1%[12.7 µM]

How did COc1ccc(Cn2c(CNS(=O)(=O)c3ccc(C)c(C)c3)nc3cccnc32)cc1 do in these assays?
HP1b binding inh: 8.6%[57 µM]; JMJD2A Tudor: -28.7%; BAZ2B inh: -3.8%; G9a inh: 41.2%[59 µM]

Results for CCOCCCNC(=O)C1CCN(Cc2ccc(OCc3ccccc3)c(OC)c2)CC1 ?
HP1b binding inh: 9.8%; JMJD2A Tudor: inconclusive; L3MBTL1 block: -0.3%; Sfp PPTase inh: -1.3%; BAZ2B inh: -10.7%; G9a inh: 50.1µM*

How did Cc1ccccc1Nc1nc(N)c(C(=O)c2ccccc2Cl)s1 do in these assays?
HP1b binding inh: -25.4%; JMJD2A Tudor: 56.2µM*; BAZ2B inh: 31.6µM*; G9a inh: -48.8%[59 µM]

How did Cc1cc(C)n(-c2ccc(C(=O)Nc3cccnc3Cl)cc2)n1 do in these assays?
HP1b binding inh: 23.1%; JMJD2A Tudor: -9.0%; L3MBTL1 block: 21.4%; Sfp PPTase inh: 7.3%; BAZ2B inh: -1.4%; G9a inh: -33.9%

Results for CCOC(=O)C1CCN(CC(C)(C)NS(=O)(=O)c2ccccc2)CC1 ?
HP1b binding inh: 79.4µM*; JMJD2A Tudor: 1.78µM*; Sfp PPTase inh: 2.3%; BAZ2B inh: -27.2%; G9a inh: inconclusive
